The full ranking holds about 1,200 compounds; the median of “% viability” is about 1, and the lowest 2% start at about 0.27. This is one part of a sample in which the lowest values are shown more often than they occur. The numbers are fractions of the control, whatever unit the source prints.
test system: S. rosetta (SrEpac culture); details: flow cytometry, 24 h, high-nutrient medium; 10 µM

Row | SMILES | % viability
1 | CCCc1cc(-c2cncc(OCC(N)Cc3c[nH]c4ccccc34)c2)cc2c(C)n[nH]c12 (stereo not shown) [KMS_217] | 0

From paper PMC11984502, “A stress-responsive p38 signaling axis in choanoflagellates” (RSC Chemical Biology, 2025)
